# Experimental data published in PubChem BioAssay AID1159580 (chemical genetic matrix, 2015).
# Values joined by “and” are separate entries in the source; they are usually repeats but may differ in a detail not shown here. Equal entries are not always repeated. In all, about 5,500 compounds went through this assay and about 2,000 (36%) were called active. Roughly 18% stayed inconclusive and do not appear here. The list shows a part of the results. A number with no mark means an inactive call. No stated cut-off is given here; in the data, active means normalized growth mostly below about 0.91 (no sharp cut-off); inconclusive means no clear call, values can overlap the other calls; inactive means mostly above about 0.92.
# Assay: chemical genetic growth profiling, strain panel (AID 1159580);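 further: tested at 20 µM; growth read once vehicle control cultures reached saturation at 30 °C; 1 = growth at the plate median or of vehicle wells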
# Details: S. cerevisiae deletion strains, growth OD
smiles,measurement,setting,value
CCn1cc(C(=O)O)c(=O)c2cnc(N3CCCC3)nc21,normalized growth,"locus YAL021C, strain ccr4, stronger effect = lower value",0.898 (active)
same,normalized growth,"locus YAL026C, strain drs2, stronger effect = lower value",0.956
same,normalized growth,"locus YAL030W, strain snc1, stronger effect = lower value",0.997
same,normalized growth,"locus YBL061C, strain skt5, stronger effect = lower value",1.01
same,normalized growth,"locus YBR009C, strain hhf1, stronger effect = lower value",1.04
same,normalized growth,"locus YBR021W, strain FUR4, stronger effect = lower value",1.03
same,normalized growth,"locus YBR023C, strain chs3, stronger effect = lower value",1
same,normalized growth,"locus YBR171W, strain sec66, stronger effect = lower value",1
same,normalized growth,"locus YBR229C, strain ROT2, stronger effect = lower value",1.01
same,normalized growth,"locus YBR231C, strain swc5, stronger effect = lower value",1.03
same,normalized growth,"locus YBR279W, strain paf1, stronger effect = lower value",0.989
same,normalized growth,"locus YCL011C, strain gbp2, stronger effect = lower value",1
same,normalized growth,"locus YCL016C, strain dcc1, stronger effect = lower value",1
same,normalized growth,"locus YCL029C, strain bik1, stronger effect = lower value",0.997
same,normalized growth,"locus YCL061C, strain MRC1, stronger effect = lower value",1
same,normalized growth,"locus YCL069W, strain vba3, stronger effect = lower value",0.997
same,normalized growth,"locus YCR088W, strain abp1, stronger effect = lower value",1.01
same,normalized growth,"locus YDL005C, strain med2, stronger effect = lower value",1
same,normalized growth,"locus YDL035C, strain GPR1, stronger effect = lower value",1.02
same,normalized growth,"locus YDL040C, strain nat1, stronger effect = lower value",0.991
same,normalized growth,"locus YDL074C, strain BRE1, stronger effect = lower value",1.04
same,normalized growth,"locus YDL101C, strain DUN1, stronger effect = lower value",1.02
same,normalized growth,"locus YDL134C, strain PPH21, stronger effect = lower value",1.03
same,normalized growth,"locus YDL185W, strain tfp1, stronger effect = lower value",1.01
same,normalized growth,"locus YDL192W, strain arf1, stronger effect = lower value",0.993
same,normalized growth,"locus YDR001C, strain nth1, stronger effect = lower value",1.01
same,normalized growth,"locus YDR069C, strain doa4, stronger effect = lower value",1
same,normalized growth,"locus YDR101C, strain arx1, stronger effect = lower value",0.999
same,normalized growth,"locus YDR137W, strain rgp1, stronger effect = lower value",0.95
same,normalized growth,"locus YDR159W, strain sac3, stronger effect = lower value",1.01
same,normalized growth,"locus YDR162C, strain NBP2, stronger effect = lower value",1.01
same,normalized growth,"locus YDR195W, strain ref2",1.04
same,normalized growth,"locus YDR297W, strain sur2, stronger effect = lower value",1.01
same,normalized growth,"locus YDR318W, strain mcm21, stronger effect = lower value",1
same,normalized growth,"locus YDR334W, strain swr1, stronger effect = lower value",1.01
same,normalized growth,"locus YDR335W, strain msn5, stronger effect = lower value",1
same,normalized growth,"locus YDR388W, stronger effect = lower value",1.01
same,normalized growth,"locus YDR392W, strain spt3, stronger effect = lower value",1.03
same,normalized growth,"locus YDR502C, strain sam2, stronger effect = lower value",1.01
same,normalized growth,"locus YEL003W, strain gim4, stronger effect = lower value",1.01
same,normalized growth,"locus YEL037C, strain rad23, stronger effect = lower value",0.999
same,normalized growth,"locus YEL061C, strain CIN8 (second series), stronger effect = lower value",1
same,normalized growth,"locus YEL061C, strain CIN8, stronger effect = lower value",0.999
same,normalized growth,"locus YER015W, strain faa2, stronger effect = lower value",1
same,normalized growth,"locus YER016W, strain bim1, stronger effect = lower value",1.01
same,normalized growth,"locus YER110C, stronger effect = lower value",1
same,normalized growth,"locus YER111C, strain swi4, stronger effect = lower value",1.02
same,normalized growth,"locus YER155C, strain BEM2 (second series), stronger effect = lower value",0.998
same,normalized growth,"locus YER155C, strain BEM2, stronger effect = lower value",1.01
same,normalized growth,"locus YER167W, strain BCK2, stronger effect = lower value",1.01
same,normalized growth,"locus YFR010W, strain ubp6, stronger effect = lower value",0.997
same,normalized growth,"locus YGL078C, strain dbp3, stronger effect = lower value",1
same,normalized growth,"locus YGL086W, strain mad1, stronger effect = lower value",1
same,normalized growth,"locus YGL167C, strain pmr1, stronger effect = lower value",1.01
same,normalized growth,"locus YGL173C, strain kem1, stronger effect = lower value",1
same,normalized growth,"locus YGL227W, strain vid30, stronger effect = lower value",1.01
same,normalized growth,"locus YGL240W, strain doc1, stronger effect = lower value",1.05
same,normalized growth,"locus YGL248W, strain PDE1, stronger effect = lower value",1
same,normalized growth,"locus YGL253W, strain hxk2, stronger effect = lower value",1.04
same,normalized growth,"locus YGR078C, strain PAC10, stronger effect = lower value",1.01
same,normalized growth,"locus YGR135W, strain pre9, stronger effect = lower value",1.01
same,normalized growth,"locus YGR252W, strain gcn5, stronger effect = lower value",1.12
same,normalized growth,"locus YHR013C, strain ard1, stronger effect = lower value",0.998
same,normalized growth,"locus YHR027C, strain rpn1, stronger effect = lower value",1
same,normalized growth,"locus YHR030C, strain SLT2, stronger effect = lower value",1 and 0.991
same,normalized growth,"locus YHR079C, strain IRE1 (second series), stronger effect = lower value",1
same,normalized growth,"locus YHR079C, strain IRE1, stronger effect = lower value",0.998
same,normalized growth,"locus YHR094C, strain hxt1, stronger effect = lower value",0.999
same,normalized growth,"locus YHR129C, strain ARP1, stronger effect = lower value",1.02
same,normalized growth,"locus YHR142W, strain chs7, stronger effect = lower value",0.962
same,normalized growth,"locus YHR200W, strain rpn10, stronger effect = lower value",0.998
same,normalized growth,"locus YIL066C, strain RNR3, stronger effect = lower value",1.01
same,normalized growth,"locus YIL073C, strain SPO22, stronger effect = lower value",1.1
same,normalized growth,"locus YIL125W, strain kgd1, stronger effect = lower value",1.01
same,normalized growth,"locus YIR030C, strain dcg1, stronger effect = lower value",0.987
same,normalized growth,"locus YJL092W, strain hpr5, stronger effect = lower value",1.01
same,normalized growth,"locus YJL095W, strain BCK1 (second series), stronger effect = lower value",1
same,normalized growth,"locus YJL095W, strain BCK1, stronger effect = lower value",1
same,normalized growth,"locus YJL115W, strain asf1, stronger effect = lower value",0.94
same,normalized growth,"locus YJL129C, strain trk1, stronger effect = lower value",1.11
same,normalized growth,"locus YJL134W, strain LCB3, stronger effect = lower value",1
same,normalized growth,"locus YJL154C, strain vps35, stronger effect = lower value",0.991
same,normalized growth,"locus YJL164C, strain tpk1, stronger effect = lower value",0.99
same,normalized growth,"locus YJL166W, strain qcr8, stronger effect = lower value",0.996
same,normalized growth,"locus YJL168C, strain set2, stronger effect = lower value",1
same,normalized growth,"locus YJL187C, strain SWE1 (second series), stronger effect = lower value",0.997
same,normalized growth,"locus YJL187C, strain SWE1, stronger effect = lower value",1
same,normalized growth,"locus YJR043C, strain POL32, stronger effect = lower value",1.03
same,normalized growth,"locus YJR066W, strain TOR1, stronger effect = lower value",0.982
same,normalized growth,"locus YJR075W, strain HOC1, stronger effect = lower value",1.02
